Assay outcomes deposited in PubChem BioAssay by National Center for Advancing Translational Sciences (NCATS).
DT40 TDP1 no CPT: qHTS for Inhibitors of human tyrosyl-DNA phosphodiesterase 1 (TDP1): qHTS in cells in absence of CPT; actives 15% (n = 420,000); DT40 Tdp1-/- hTDP1 cells, no CPT, ATP luminescence, 48 h; Potency, µM (titrated, usually from 46.2 µM), inactives show top-dose activity change, negative = growth inhibition, most hits filed as inhibitors; AID 686978, 2013; also: % is scaled to controls: 0 for no effect and ±100 for the full control effect; nearly all actives have a fitted effect of over 55% in size
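No-CPT arm: Tdp1-/-;hTDP1 DT40 cells (400/well) plus compounds, incubated ≥48 hr at 37 °C. Readout CellTiter-Glo luminescence.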
TGFb inhibitor: qHTS for Inhibitors of TGF-b; Potency, µM (titrated, usually from 46.1 µM), inactives show at the highest dose activity, negative = inhibition, usual class: inhibitors; HepG2 CAGA-GFP TGF-b/SMAD3 reporter, GFP fluorescence, 18 h; TGF-beta stimulated, 500 pg/mL final; actives 1.2% (n = 410,000); also: % is scaled to controls: 0 for no effect and ±100 for the full control effect; nearly all actives have a fitted effect of over 65% in size
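Smad-responsive CAGA-GFP expression was quantified in HEPG2 cells exposed to compounds and 500 pg/mL final TGF-beta for 18 h at 37 degrees C; unstimulated wells defined full inhibition.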
HepG2 viability: qHTS for Inhibitors of TGF-b: Cytotox Counterscreen; HepG2 CAGA-GFP viability, ATP luminescence, 18 h; AID 588856, 2011; Potency, µM (highest dose often 46.1 µM), for the others: at the top dose activity change, negative = cytotoxicity, hits mostly cytotoxic; actives 0.76% (n = 410,000)
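CellTiter-Glo luminescence gave cytotoxicity after 18 hours at 37 degrees C. The cells were HepG2 CAGA-GFP in 1% FBS DMEM, stimulated with 500 pg/mL TGF-beta after compound addition. %Activity was normalised to no-cell wells (complete cell-killing) and DMSO (no toxicity), and curves were fitted and classified.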
DT40 TDP1 CPT: qHTS for Inhibitors of human tyrosyl-DNA phosphodiesterase 1 (TDP1): qHTS in cells in presence of CPT; Potency, µM (highest dose often 46.2 µM), without a hit: at the top dose activity change, negative = growth inhibition, hits mostly inhibitors; actives 12% (n = 420,000); chicken DT40 Tdp1-/-;hTDP1 cells + 20 nM CPT, ATP luminescence, 48 h; also: % is scaled to controls: 0 for no effect and ±100 for the full control effect; nearly all actives have a fitted effect of over 55% in size
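Chicken DT40 Tdp1-/- cells stably complemented with human TDP1 were seeded at 400 cells/well in medium containing 20 nM camptothecin, exposed to pin-transferred compounds, and grown at 37 °C for at least 48 hr. Viability was read as ATP luminescence.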
HT1080 IDH1KD tx: qHTS for induction of synthetic lethality in tumor cells producing 2HG: qHTS for the HT-1080-IDH1KD cell line. HT-1080 IDH1 knockdown viability, ATP luminescence, 48 h. Potency, µM (doses to about 46.1 µM), for inactives: at the top dose activity, negative = toxicity, most hits filed as cytotoxic. actives 2% (n = 360,000). AID 686971, 2013;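 also: 0% = DMSO wells and -100% = cell-free medium wells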
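Viability of IDH1-knockdown HT-1080 fibrosarcoma cells was assessed by CellTiter-Glo after 48 h at 37 °C with titrated compound; concentration-effect curves were classified by fit quality and response size.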
HT1080NT lethal: qHTS for induction of synthetic lethality in tumor cells producing 2HG: qHTS for the HT-1080-NT fibrosarcoma cell line; HT-1080-NT fibrosarcoma viability, CellTiter-Glo ATP luminescence, 48 h; Potency, µM (titrated, usually from 46.1 µM), for inactives: at the top dose activity, negative = less viability, most hits filed as cytotoxic; actives 1.6% (n = 360,000); AID 686970, 2013;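 also: NT is the 2HG producing partner of a matched IDH1 knockdown line; 0% = DMSO-treated cells and -100% = media-only wells without cells; nearly all actives have a fitted effect of over 55% in size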
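Read-out is CellTiter-Glo luminescence after 10 minutes at room temperature, following 48 hours' compound treatment of HT-1080-NT cells (750 cells/well, RPMI, 5% FBS, 37 degrees C).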
* marks the source's active call; other numbers are inactive results; ? = inconclusive; . = not tested or not shown; [ ] = remark or other dose. This is a sample that favours compounds with a hit; in the whole collection about 17% have one here. Calls follow the shape of the dose curve; as a rule, active = well fitted curve in the direction sought with a large enough effect; inconclusive = small, poorly fitted or top-dose-only effect, or another doubt; inactive = no such curve, though single readings can be large; an effect the other way counts as inactive or inconclusive. Potency is read from the fitted curve at half-maximal effect.

SMILES	DT40 TDP1 no CPT	TGFb inhibitor	HepG2 viability	DT40 TDP1 CPT	HT1080 IDH1KD tx	HT1080NT lethal
Cc1ccc(C)c(NC(=O)COc2coc(CN3CCc4ccccc4C3)cc2=O)c1	16.4µM*	-7.6%	-3.2%	18.4µM*	-5.3%	-11.5%
COCCn1c(SCc2ccc(OC)c(F)c2)nc2ccccc2c1=O	20.6µM*	?	-17.2%	16.4µM*	-26.0%	-28.3%
O=C(Cc1ccc([N+](=O)[O-])cc1)N/N=C/c1ccc([N+](=O)[O-])o1	9.2µM*	15.8µM*	-114.5%	10.3µM*	?	?
O=C(NCc1ccc(Cl)cc1)c1cc(-c2ccco2)on1	-24.5%	7.5%	-20.3%	5.6%	2.1%	-0.1%
CCCCC[C@H](C)N1C[C@H](COCc2ccccc2)Oc2cc(N3CC[C@@H](N(C)C)C3)ccc2S1(=O)=O	?	.	.	?	16.4µM*	20.6µM*
CCCC(=O)NC(Nc1c(C)n(C)n(-c2ccccc2)c1=O)C(Cl)(Cl)Cl (stereo not drawn)	-24.0%	-3.7%	-3.0%	-1.3%	13.3%	7.9%
CCC(CC)C(=O)Nc1ccc(OCc2cc(=O)n3ccc(C)cc3n2)cc1	-15.0%	-1.2%	-3.4%	-3.8%	.	.
COc1ccc(OC)c(/C=N/NC(=O)C(=O)N/N=C/c2cc(OC)ccc2OC)c1	?	-5.4%	20.7%	4.2%	-17.1%	-9.9%
COc1ccc(-c2oc3ccc(N4CCOCC4)cc3c2/C=C/c2ccc(OC)c(OC)c2)cc1	?	0.9%	-4.7%	?	-8.0%	-16.6%
Cc1cc(OC(C)C(=O)N2CCN(CCc3ccccn3)CC2)ccc1Cl (stereo not drawn)	-25.1%	-0.1%	8.2%	-29.5%	.	.
COc1ccc(CCC(=O)NCc2ccc3c(c2)CCN3C(=O)c2ccc(Cl)cc2)cc1	?	-1.1%	2.6%	-6.6%	.	.
COc1ccc(OC)c(C=NNC(=O)NN=Cc2cc(OC)ccc2OC)c1	25.9µM*	-3.2%	-7.7%	?	1.7%	-4.0%
O=C(c1ccccc1)C1C(c2ccccc2)C1[N+](=O)[O-] (stereo not drawn)	-17.2%	-15.3%	-0.9%	1.1%	6.1%	12.6%
COc1ccc(NC2=CC(=O)CC(c3ccc(C)cc3)C2)c(OC)c1 (stereo not drawn)	?	-6.5%	-10.3%	?	-1.5%	1.6%
CN(Cc1c(C(=O)N/N=C/c2cccc(Cl)c2)nnn1-c1nonc1N)c1ccccc1	15.1%	?	-27.9%	4.5%	-10.4%	-18.0%
Cc1ccc(-c2nc(C#N)c(N3CCC(C)CC3)o2)cc1	?	-10.0%	-15.1%	?	2.6%	10.4%
CN(C)/[N+]([O-])=N/Oc1ccc([N+](=O)[O-])cn1	.	0.2%	-7.1%	.	.	.
COc1ccc(CN2C(=O)c3ccccc3C2C(=O)NC2CCCCCC2)c(OC)c1 (stereo not drawn)	?	?	-20.0%	-8.5%	-16.6%	-11.9%
Cc1ncc2c(c1CNS(=O)(=O)c1cccs1)CCN(C(=O)/C=C/c1ccc(F)cc1F)C2	?	.	.	1.6%[9.04 µM]	.	.
CCc1ccc(C(O)(C(C)C)C(CN2CCOCC2)c2ccccc2)cc1 (stereo not drawn)	16.4µM*	?	-30.9%	16.4µM*	0.4%	-3.2%
COc1cccc(CN(C)C(=O)c2ccc(OCC(=O)Nc3cccc(C(F)(F)F)c3)c(OC)c2)c1	9.2µM*	-26.4%	-62.8%	10.3µM*	?	?
Cc1ccc(S(=O)(=O)NC(C)(C)CN2CCC(Cc3ccccc3)CC2)cc1	18.4µM*	17.8µM*	-26.2%	16.4µM*	?	?
COc1c(C(=O)Nc2ccccc2N2CCOCC2)cc2ccccc2c1Br	23.1µM*	?	-0.9%	?	-7.6%	-7.3%
C=CCOc1ccc(C2C(C#N)=C(N)N(N(C)C)C3=C2C(=O)CCC3)cc1 (stereo not drawn)	-19.2%	-6.9%	-2.9%	-2.8%	-4.8%	8.9%
O=C(CN1C(=O)NC2(CCCC2)C1=O)N1CCN(c2ccc(C(F)(F)F)cc2[N+](=O)[O-])CC1	8.2µM*	-8.0%	-8.8%	13µM*	-1.0%	-5.7%[9.24 µM]
SMILES	DT40 TDP1 no CPT	TGFb inhibitor	HepG2 viability	DT40 TDP1 CPT	HT1080 IDH1KD tx	HT1080NT lethal
CC(=O)c1ccc(OC2OCCOC2Oc2ccc(C(C)=O)cc2)cc1 (stereo not drawn)	-26.5%	-14.5%	-7.0%	?	3.2%	4.1%
COc1ccc(C(=O)N/C(=C/c2cccs2)C(=O)N2CCN(C)CC2)cc1	-20.8%	10.3%	2.6%	2.8%	10.3%	2.0%
CCOc1ccc(OCCC(=O)N(CC)CC(=O)Nc2ccccc2OC)cc1	?	-1.2%	0.2%	?	-5.9%	0.9%
CC(C#N)(NC(=O)CN1CCN(S(=O)(=O)c2cccc(F)c2)CC1)C1CC1 (stereo not drawn)	6.1%	-4.3%	-12.0%	1.7%	4.4%	0.0%
COc1cccc(C(=O)Oc2c(Sc3ccc(C)cc3)c(C)nn2C(C)(C)C)c1OC	23.1µM*	12.6µM*	12.6µM*	16.4µM*	.	.
Cc1ccc(Cl)cc1N1CCN(S(=O)(=O)c2ccc3[nH]c4c(c3c2)CCCC4)CC1	?	10µM*	-3.7%	?	.	.
Oc1ccccc1Nc1nc(NCc2ccco2)c2ccccc2n1	20.6µM*	?	-74.1%	16.4µM*	-5.8%	-12.8%
CCOc1ccccc1NC(=O)C1CCCCN1S(=O)(=O)c1ccc(F)cc1 (stereo not drawn)	20.6µM*	-53.1%	-2.2%	-28.1%	12.4%	-6.2%
CCc1ccc(Nc2nc3ccccc3nc2NS(=O)(=O)c2ccccc2)cc1	20.6µM*	?	-42.0%	16.4µM*	.	.
Clc1ccc(OCCOCCNCc2ccccc2)cc1Cl	18.4µM*	11.2µM*	-64.3%	16.4µM*	-23.6%	-28.0%
Cc1cccc(NC(=O)CSc2nc(C3CCCC3)nc3c2c(=O)n(C)c(=O)n3C)c1C	-6.7%	1.1%	-1.4%	-14.0%	.	.
CCC(=O)Nc1nc2cc(OC)ccc2s1	18.4µM*	-4.2%	-25.1%	?	-1.3%	-3.0%
Cc1ccc(S(=O)(=O)c2ccc(Oc3cccc(C)c3)cc2)cc1	20.6µM*	-2.6%	-19.7%	?	-14.3%	-9.8%
COc1ccccc1NS(=O)(=O)c1cc(NC(=O)c2ccncc2)ccc1N1CCCC1	20.6µM*	?	-0.8%	?	-9.7%	-12.0%
COc1ccc(S(=O)(=O)NCC(c2ccco2)N2CCN(c3ccccc3F)CC2)cc1C (stereo not drawn)	18.4µM*	-1.0%	-10.7%	20.6µM*	.	.
